RGS4 inh: human RGS4 inhibition. 390,000 compounds, 0.039% hits. Potency, µM (top dose mostly 114 µM), for the others: at the top dose activity change, negative = inhibition, most hits filed as inhibitors. P49798. Transcreener GDP fluorescence polarization, RGS4-accelerated GTP hydrolysis; note: % is set by controls: 0 for no effect and ±100 for the full control effect; nearly all actives have a fitted effect of over 75% in size
Target sequence (P49798 whole entry, looked up): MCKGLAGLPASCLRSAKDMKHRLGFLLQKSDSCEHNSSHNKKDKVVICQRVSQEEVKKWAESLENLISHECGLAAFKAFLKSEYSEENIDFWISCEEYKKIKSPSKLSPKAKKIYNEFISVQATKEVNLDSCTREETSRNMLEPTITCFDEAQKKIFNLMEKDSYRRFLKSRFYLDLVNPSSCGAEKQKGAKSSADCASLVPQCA
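MLSMR compounds (23 nl, pin-transferred) preincubated 10 min at room temperature with a 500nM (2x) first reagent, then RGS4 at 900nM (2x) plus Transcreener GDP mix added; fluorescence polarization (620/688 nm) read before and after 90 min at 30 °C.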
MCF10A rerep: inducers of DNA re-replication in MCF 10A breast cells. Potency, µM (series often up to 46.1 µM), inactives show at the top dose activity, positive = re-replication, usual class: activators. MCF 10A DNA re-replication, Hoechst nuclear intensity, 48 h. AID 624296. 350,000 compounds, 2.9% hits; note: % of control where 0% means no effect; nearly all actives have a fitted effect of over 50% in size
PTAP TSG101 blk: blocks PTAP/TSG101 interaction to inhibit HIV-1 budding | Fluorescence polarization, FITC-PTAP peptide / Tsg101 binding | Potency, µM (top dose mostly 115 µM), without a hit: top-dose activity change, negative = inhibition, most hits filed as inhibitors | 340,000 tested, under 10 active | AID 493005; active = well fitted inhibition curve with a large enough effect in the main read-out, with a control signal flat, not every such curve was filed as active; inconclusive = small, poorly fitted or top-dose-only effect, or effect the other way, or a change in a side signal; inactive = no such curve, though single readings can be large or run the other way; note: % of control where 0% means no effect
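FP read-out: FITC-PTAP peptide, 50 nM final, binding Tsg101 binding domain, 10 uM final; 20 min, r.t.; 10 mM HEPES pH 7.5, 0.15 M NaCl, 0.01% Tween 20, 3 mM EDTA, 0.1 mM TCEP.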
KB-3-1 tox: KB-3-1 parental cell cytotoxicity; KB-3-1 viability, CellTiter-Glo ATP luminescence, 72 h; Potency, µM (top dose mostly 46.1 µM), hits mostly cytotoxic; 400,000 compounds, 1.4% hits; AID 1347075; note: % is set by controls: 0 for no effect and ±100 for the full control effect; nearly all actives have a fitted effect of over 60% in size
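Screening of KB-3-1 cells (DMEM, 10% FBS, phenol-red free) ran from lowest to highest compound concentration; after 72 h at 37 °C viability was read luminescently and curves fitted.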
SW480 rerep: DNA re-replication induction in SW480 cells; SW480 DNA re-replication, Hoechst DNA content imaging, 48 h; Potency, µM (highest dose often 46.1 µM), for the others: at the top dose re-replication activation, usual class: activators; 340,000 compounds, 1.8% hits; note: % of control where 0% means no effect; nearly all actives have a fitted effect of over 55% in size
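First, 250 cells per well were seeded. Next, compound or vehicle (23 nL) was pinned in, plates sat 48 hr at 37 C. Finally Hoechst was added for 40 min before fluorescence scanning.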
KB-V1 MDR tox: KB-V1 MDR subline cytotoxicity. Potency, µM (doses to about 46.1 µM), most hits filed as cytotoxic. KB-V1 MDR cells viability, CellTiter-Glo, 72 h. 400,000 compounds, 3.4% hits; note: % is set by controls: 0 for no effect and ±100 for the full control effect; nearly all actives have a fitted effect of over 60% in size
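Following 72 h at 37 degrees C with compound, KB-V1 cell viability was read by CellTiter-Glo luminescence, medium being phenol-red-free DMEM plus 10% FBS; concentration-response parameters came from normalized, curve-fitted qHTS data.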
* marks the source's active call; other numbers are inactive results; i = inactive; ? = inconclusive; · = not tested or not shown; [ ] = another dose, or the depositor's remark. In the library only some 6.6% were active in any assay of this set; here they are far more common. Unless noted, calls come from the whole dose curve; as a rule, active = well fitted curve in the direction sought with a large enough effect; inconclusive = small, poorly fitted or top-dose-only effect, or another doubt; inactive = no such curve, though single readings can be large; an effect the other way counts as inactive or inconclusive. Potency is the fitted concentration of half-maximal effect.

SMILES	RGS4 inh	MCF10A rerep	PTAP TSG101 blk	KB-3-1 tox	SW480 rerep	KB-V1 MDR tox
Cc1c(C(=O)NC(C)C)c(-c2ccccc2)nn1-c1ccccc1	14.0%	1.8%	3.0%	i	-194.4%	20.6µM*
O=S(=O)(c1ccc(N2CCC(c3ccc(Cl)cc3)=N2)cc1)N(CCO)CCO	-27.3%	?	-6.7%	i	0.581µM*	i
COc1ccccc1C(=O)Nc1ccc2c(c1)nc(CCNC(=O)c1ccco1)n2C	-26.4%	?	-1.1%	1.64µM*	5.17µM*	?
O=C(Nc1nccs1)[C@@H]1CC=C[C@@H]2CCN(C3CCCCC3)C(=O)[C@@H]21	·	·	·	i	·	i
Cc1ccc(Cn2c(CNS(=O)(=O)c3cccc([N+](=O)[O-])c3)nc3cccnc32)cc1	2.5%	·	·	·	·	·
O=C(NCc1cccc(F)c1)c1ccc2nc(N3CCCCC3)sc2c1	21.0%	·	·	i	·	?
CCn1cc(C(=O)N2CCN(c3cccc(C(F)(F)F)c3)CC2)c2cc(OC)c(OC)cc2c1=O	-17.8%	·	·	i	·	i
CCCCNc1cc(=O)oc2ccccc12	-5.5%[56.9 µM]	0.2%	-5.9%	i	2.0%	i
CC(=O)c1ccc(NC(=O)CCc2c(C)nn(-c3ccc4nncn4n3)c2C)cc1	-2.1%	·	·	·	·	·
O=C(NCCC1=CCCCC1)C(=O)NCC(c1ccco1)N1CCN(c2ccccc2F)CC1 (centres undefined)	-12.7%	0.3%	-1.0%	i	-45.8%	4.11µM*
Cc1ccc(C)c(-c2ccc(=O)n(C(C)C(=O)Nc3ccccc3C(F)(F)F)n2)c1 (centres undefined)	17.9%	·	·	i	·	i
COC(=O)c1cc(NC(=O)c2c(Cl)cnn2C)cc(C(=O)OC)c1	5.8%	10.3%	-4.9%	i	-3.1%	14.6µM*
O=C(/C=C/c1cccnc1)c1ccc([N+](=O)[O-])cc1	-0.7%	?	-2.0%	i	?	i
COc1ccccc1N1CCN(C(=O)c2cc(-c3ccc(C)c(F)c3)on2)CC1	-21.5%	·	·	·	·	·
COc1ccc(C2=NOC(C(=O)Nc3ccc(C(C)=O)cc3)C2)cc1OC (centres undefined)	-19.3%	16.8%	-5.0%	i	-8.4%	14.6µM*
O=[N+]([O-])c1ccc(N2CCOCC2)cc1NC(c1ccccc1)c1ccccc1	-9.5%	14.5%	-2.1%	i	1.1%	16.4µM*
CS(=O)(=O)c1ccc2nc(NC(=O)c3ccccc3Cl)sc2c1	-13.1%	0.82µM*	0.8%	i	-80.4%	i
O=[N+]([O-])c1ccc(N/N=C/c2ccc(OCc3cccc4ccccc34)cc2)nc1	-29.9%	?	?	?	20.6µM*	i
COc1ccc(C2CC(c3c(O)cc(C)oc3=O)=NCCS2)c(OC)c1 (centres undefined)	-33.9%	1.12µM*	-1.6%	0.291µM*	?	0.366µM*
O=C(c1c2c(nc3ccccc13)C(=O)N(C1CCCCC1)C2)N1CCN(c2ccc(F)cc2)CC1	6.3%	·	·	i	·	i
O=C1c2ccccc2C(=O)N1CCCCSc1nnc(-c2ccc(OC(F)F)cc2)o1	23.2%	16.0%	1.3%	i	12.7%	3.26µM*
CCCCCc1ccc(OCCCC[n+]2cccc(C)c2)c(CCCCC)c1	-1.7%	?	-3.0%	9.2µM*	?	i
CSc1ccc(/C=C/C(=O)c2ccc(NC(=O)Cc3ccccc3)cc2)cc1	-12.2%	?	3.9%	i	18.4µM*	?
CN(C)c1ccc(C(=O)OCC(=O)Nc2cccc(S(=O)(=O)N3CCCC3)c2)cc1	-51.3%	9.6%	-3.6%	i	3.8%	16.4µM*
C=CCNCCCCOc1ccc(OCc2ccccc2)cc1	6.2%	?	-4.2%	i	20.6µM*	i
Cc1ccc(C)c2c1c1ccccc1n2C	-16.3%	1.4%	-4.9%	i	-23.8%	i
COc1cccc(NC(=O)Cn2nnc(-c3nc(-c4ccccc4)no3)c2N)c1	-18.6%	·	·	·	·	·
